# Screening data (PubChem BioAssay)
# Gli-Sufu antag: blocks Gli-Sufu signaling in a luciferase reporter. inhibition, % at 5 µM. Sufu-KO-LIGHT fibroblasts, Gli luciferase reporter luminescence. 0.74% of 340,000 active;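 active = inhibition above about 55%, limit read from the data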
# Shn3 inh set2: inhibitors of Schnurri-3 3'UTR reporter in osteoblasts. inhibition, % at 12.5 µM. AID 588674. 0.52% of 360,000 active. Clone20 osteoblast Shn3 3'UTR firefly luciferase, 24 h;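 active = mean inhibition of at least 75% with every replicate also reaching 75%; inconclusive = mean inhibition at least 75% but some replicate below; inactive = mean inhibition below 75%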
# H9c2 TAG inh: triacylglycerol accumulation inhibition; H9c2 cells, Nile Red lipid (TAG) fluorescence; cells loaded with 200 µM oleic acid; 0.66% of 230,000 active; AID 651582; inhibition, % at 12.5 µM;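 active = pattern-corrected inhibition of lipid staining of at least 50% with the nuclear-stain viability signal not falling by more than 50%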
# Jurkat NFkB inh: lowers PMA/ionomycin-induced NF-kB signal in Jurkat cells | AID 435003 | inhibition, % at 4 µM | 0.53% of 330,000 active | PMA/ionomycin-induced NF-kB luciferase reporter, luminescence; in the data active = inhibition above about 50%
# aSyn UTR inh: MLPCN primary screen, SNCA 5' untranslated region | alpha-synuclein 5'UTR reporter, inhibitor activity | inhibition, % (tested at 7.5 µM) | 0.82% of 300,000 active; in the data active = inhibition above about 60%; inconclusive = no clear call, values can overlap the other calls;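 note: H4 neuroglioblastoma cells stably carrying SNCA 5'UTR luciferase fusion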
# 697 NFkB inh: lowers PMA/ionomycin-induced NF-kB signal in 697 B cells; inhibition, % at 4 µM; AID 435022; 0.33% of 330,000 active; 697 B-cell NF-kB luciferase reporter, 16 h; in the data active = inhibition above about 35%
# Jurkat NFkB conf: lowers PMA/ionomycin-induced NF-kB signal in Jurkat cells; inhibition, % at 4 µM; AID 435020; shares compounds with Jurkat NFkB inh; 27% of 2,700 active; Jurkat NF-kB luciferase, 16 h;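 active = inhibition reaching about 45% at 4 µM in either replicate, limit read from the data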
# 697 NFkB conf: inhibitors of the PMA/ionomycin-induced NF-kB reporter in 697 B cells, retest; shares compounds with 697 NFkB inh; 697 B-cell NF-kB luciferase, 16 h; inhibition, % at 4 µM; 35% of 2,000 active; AID 449746; in the data active = inhibition mostly above about 28%, no sharp cut-off; inactive = mostly below about 22%
# Gli antag conf: Gli-SUFU antagonism confirmation, single concentration | inhibition, % at 5 µM | Sufu-KO-LIGHT cells, Gli luciferase reporter, luminescence | AID 602428 | 40% of 2,500 active | shares compounds with Gli-Sufu antag;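 active = mean inhibition at 5 µM reaching about 45%, limit read from the data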
# SufuKO cytotox: counter-screen for Gli-SUFU antagonists: cytotoxicity | AID 651994 | Sufu-KO-LIGHT cells cytotoxicity, ATP luminescence | shares compounds with Gli-Sufu antag | 32% of 2,500 active | cytotoxicity, % at 5 µM;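 active = mean cytotoxicity at 5 µM above about 25%, limit read from the data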;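 note: cells exposed to compound overnight for roughly 16 to 18 hours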
# Wnt3a cs: Wnt3a reporter inhibition counter-screen. shares compounds with Gli-Sufu antag. Wnt-LIGHT cells, Wnt3a-driven luciferase reporter, luminescence. inhibition, % at 6.25 µM. 20% of 2,500 active. AID 651995;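 active = mean inhibition above about 25%, limit read from the data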
# Numbers stand for hits; n = inactive; u = inconclusive; x = no result given. Most compounds without a hit are left out; they make up all but 2.3% or so of the library.
SMILES,Gli-Sufu antag,Shn3 inh set2,H9c2 TAG inh,Jurkat NFkB inh,aSyn UTR inh,697 NFkB inh,697 NFkB conf,others
COC(=O)C1=C(c2ccc(-c3ccccc3)c(F)c2)C[C@@H]2CC[C@H]1N2C(=O)N1CCCC1,n,n,n,n,x,46.3,61.9,
CC(=O)O[C@H]1[C@H]2O[C@]23[C@@H]2CC[C@]4(O)C[C@@H](O)CC[C@]4(C)C2CC[C@]3(C)[C@H]1c1ccc(=O)oc1 (stereo partly specified),n,n,n,95.9,x,71.0,84.9,Jurkat NFkB conf=90.6
CN1C2CCC1CC(OC(c1ccccc1)c1ccccc1N)C2 (stereo unspecified),n,n,n,n,n,n,x,
C[C@H]1CCC[C@@H](O)CCC/C=C/c2cc(O)cc(O)c2C(=O)O1,n,n,x,n,n,42.7,n,
CC(=NCc1cccnc1)c1c(O)n(C2CCCCC2)c(=O)[nH]c1=O,n,n,x,n,n,n,x,
CC12CCC(O)CC1CCC1C2CCC2(C)C(C3=CC(=O)OC3)C(O)CC12O (stereo unspecified),n,n,n,x,x,x,x,
O=C(Nc1ccc(OC(=O)N2CCCC2)cc1)N1CCOCC1,n,n,x,n,n,n,x,
CNC(=O)Oc1cccc(-c2cn3cc(Cl)ccc3n2)c1,n,n,x,n,u,n,n,
CC(C(=O)O)N(C(=O)c1ccccc1)c1ccc(F)c(Cl)c1 (stereo unspecified),n,n,n,n,n,n,x,
CC1CCC[C@H](O)CCCCCc2cc(O)cc(O)c2C(=O)O1 (stereo partly specified),n,n,n,n,n,n,x,
O=C(N/N=C/c1c(O)n(-c2ccccc2)c(=O)[nH]c1=O)c1ccncc1,n,n,x,n,n,n,x,
O=C(NCC1=C(c2ccc3ccccc3c2)C[C@@H]2CC[C@H]1N2Cc1ccco1)c1cccnc1,x,n,n,x,x,x,x,
CN(C)c1cccc2c(C#N)ccc(N(C)C)c12,n,n,x,n,n,39.0,n,
C=C1C(=O)O[C@H]2C[C@@H](C)[C@@H]3C=CC(=O)[C@@]3(C)C[C@H]12,61.1,x,x,87.7,n,n,n,Jurkat NFkB conf=62.7
NC(=O)c1cn(C2OC(CO)C(O)C2O)c2ncnc(N)c12 (stereo unspecified),86.7,n,n,99.8,105.8,103.7,105.6,Jurkat NFkB conf=97.0
C[C@]12CC[C@H](O)C[C@H]1CC[C@@H]1[C@@H]2C[C@@H](O)[C@]2(C)[C@@H](C3=CC(=O)OC3)CC[C@]12O,n,n,n,97.6,x,n,n,Jurkat NFkB conf=74.1
C=C1C(=O)O[C@@H]2C[C@@H](C)[C@@H]3C4OC4C(=O)[C@@]3(C)[C@@H](O)[C@H]12 (stereo partly specified),n,n,110.5,57.9,n,n,n,Jurkat NFkB conf=n
COc1cc2c(c(OC)c1OC)-c1ccc(O)c(=O)cc1C(NC(C)=O)CC2 (stereo unspecified),61.4,n,x,55.2,90.3,n,x,Jurkat NFkB conf=n;Gli antag conf=65.9;SufuKO cytotox=60.9;Wnt3a cs=29.2
O=C(Nc1ccc(OC(=O)N2CCCCC2)cc1)N1CCOCC1,n,n,n,n,88.9,57.9,n,
CCCCn1c(=O)c(C(=O)Nc2ccccc2)c(O)c2ccccc21,n,n,n,n,n,n,x,
Cc1ccccc1-n1c(CNc2ccccc2)nc2ccccc2c1=O,n,n,n,n,n,n,x,
CCC(=NCc1cc(OC)cc(OC)c1)c1c(O)[nH]c(=O)[nH]c1=O,n,n,n,n,n,n,x,
C[C@@H]1O[C@@H](O[C@H]2C[C@@H](O)[C@]3(CO)[C@@H]4C(CC[C@]3(O)C2)[C@@]2(O)CC[C@H](C3COC(=O)C3)[C@@]2(C)C[C@H]4O)[C@H](O)[C@H](O)[C@H]1O (stereo partly specified),n,n,n,95.0,x,n,n,Jurkat NFkB conf=67.0
C=C1C(=O)O[C@@H]2C[C@@H](C)[C@@H]3C=CC(=O)[C@@]3(C)[C@@H](OC(=O)CC(=O)O[C@H]3[C@@H]4C(=C)C(=O)O[C@@H]4C[C@@H](C)[C@@H]4C=CC(=O)[C@]43C)[C@H]12,93.2,95.7,x,93.1,116.1,103.8,101.0,Jurkat NFkB conf=99.9
CCn1c(=O)cc(SCC(=O)N2CCC3(CC2)OCCO3)c2ccccc21,n,n,x,n,n,62.0,39.6,
SMILES,Gli-Sufu antag,Shn3 inh set2,H9c2 TAG inh,Jurkat NFkB inh,aSyn UTR inh,697 NFkB inh,697 NFkB conf,others
CN(C)C(=O)On1c(-c2ccccc2)nc2ccc(Cl)cc21,n,n,n,n,n,n,x,
CC1CN(c2ccc([N+](=O)[O-])c3cccnc23)CC(C)N1 (stereo unspecified),n,n,n,n,n,n,n,
Cc1cc(OCC(=O)N2CCC(C(N)=O)CC2)c2c3c(c(=O)oc2c1)CCCC3,n,n,x,n,n,41.6,29.7,
O=c1[nH]c(O)c(/C=C2/C=CC(c3cc(Cl)ccc3Cl)=N2)c(=O)[nH]1,n,n,n,n,n,36.0,n,
Cc1ccc(N2C(=O)NC(=O)/C(=C\C=C\c3ccco3)C2=O)cc1,n,n,n,n,n,n,x,
Cc1nc2cc(-c3ccccc3)nn2c(C)c1CCC(=O)N1CCC2(CC1)OCCO2,n,n,x,n,79.3,42.7,45.6,
CCOc1cc2c(cc1OCC)-n1cccc1C(c1ccc(F)cc1)NC2 (stereo unspecified),n,n,x,n,n,n,x,
CCOP(=O)(OCC)C(NC(=O)c1ccccc1C)C(Cl)(Cl)Cl (stereo unspecified),n,n,x,n,n,n,x,
CC(C)c1oc(=O)cc2c1[C@@H](O)[C@H]1OC(=O)[C@@]3(C)C[C@@H](O)[C@@H](O)[C@@]2(C)C13 (stereo partly specified),n,n,n,90.1,n,n,n,Jurkat NFkB conf=90.5
CCN(CC)C(=O)c1ccc(NC(=O)c2cccc(C(F)(F)F)c2)cc1,n,n,n,n,n,n,x,
Cc1ccccc1[N+](=O)[O-],n,n,x,n,x,n,x,
O=C(c1ccc(N2CC3CC(C2)c2cccc(=O)n2C3)c([N+](=O)[O-])c1)N1CCCCC1 (stereo unspecified),n,n,x,n,n,n,x,
